# TDP1 cell CPT: qHTS for Inhibitors of human tyrosyl-DNA phosphodiesterase 1 (TDP1): qHTS in cells in presence of CPT | hit rate 12% among 420,000 | chicken DT40 Tdp1-/-;hTDP1 cells + 20 nM CPT, ATP luminescence, 48 h | Potency, µM (series often up to 46.2 µM), hits mostly inhibitors; further: nearly all actives have a fitted effect of over 55% in size
#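 Chicken DT40 Tdp1-/- cells stably complemented with human TDP1 were seeded at 400 cells/well in medium containing 20 nM camptothecin, exposed to pin-transferred compounds, and grown at 37 °C for at least 48 hr. Viability was read as ATP luminescence.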
# HT1080NT lethal: qHTS for induction of synthetic lethality in tumor cells producing 2HG: qHTS for the HT-1080-NT fibrosarcoma cell line; HT-1080-NT fibrosarcoma viability, CellTiter-Glo ATP luminescence, 48 h; Potency, µM (highest dose often 46.1 µM), hits mostly cytotoxic; hit rate 1.6% among 360,000; AID 686970, 2013;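 further: NT is the 2HG producing partner of a matched IDH1 knockdown line; nearly all actives have a fitted effect of over 55% in size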
#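 Fibrosarcoma NT cells, 750 per well in 5% FBS RPMI, were exposed to compound for 48 hours. Viability: CellTiter-Glo luminescence.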
# TDP1 cell noCPT: qHTS for Inhibitors of human tyrosyl-DNA phosphodiesterase 1 (TDP1): qHTS in cells in absence of CPT | DT40 Tdp1-/- hTDP1 cells, no CPT, ATP luminescence, 48 h | Potency, µM (titrated, usually from 46.2 µM), most hits filed as inhibitors | hit rate 15% among 420,000; further: nearly all actives have a fitted effect of over 55% in size
#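 Seeded 400 DT40-hTDP1 cells/well (vehicle DMSO, no 20 nM CPT); pinned compounds; ≥48 hr at 37 °C; CellTiter-Glo luminescence as viability measure.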
# HT1080 IDH1KD tx: qHTS for induction of synthetic lethality in tumor cells producing 2HG: qHTS for the HT-1080-IDH1KD cell line | HT-1080 IDH1 knockdown viability, ATP luminescence, 48 h | Potency, µM (titrated, usually from 46.1 µM), most hits filed as cytotoxic | hit rate 2% among 360,000
#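 CellTiter-Glo luminescence after 48 h compound exposure at 37 degrees C of IDH1-knockdown HT-1080 cells in 5% FBS RPMI. %Activity scaled between DMSO wells and cell-free media wells, with curves fitted and assigned curve classes.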
# IL1B secr inh: qHTS for Inhibitors of Inflammasome Signaling: IL-1-beta AlphaLISA Primary Screen | THP-1 LPS/ATP IL-1B secretion, AlphaLISA, 16 h; active compounds read low | activity change, % at 57.5 µM | hit rate 4.7% among 360,000 | AID 743279, 2014; in the data active means activity change below about -50%; inconclusive means mostly about -30% to -49%
#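 THP-1 cells pretreated 1 hr with compounds (up to 57.5 uM final), then stimulated with LPS (250 ng/mL final) plus ATP (1.25 mM final); secreted IL-1B measured by AlphaLISA after 16 hr, decreased signal indicating inhibition.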
# ALOX12 inh: Primary qHTS assay for inhibitors of human arachidonate 12S-lipoxygenase (ALOX12): Round 2. purified 12hLO, xylenol orange hydroperoxide absorbance. Potency, µM (titrated, usually from 108 µM), usual class: inhibitors. hit rate 1.1% among 580,000
# Target sequence (P18054 whole entry, looked up): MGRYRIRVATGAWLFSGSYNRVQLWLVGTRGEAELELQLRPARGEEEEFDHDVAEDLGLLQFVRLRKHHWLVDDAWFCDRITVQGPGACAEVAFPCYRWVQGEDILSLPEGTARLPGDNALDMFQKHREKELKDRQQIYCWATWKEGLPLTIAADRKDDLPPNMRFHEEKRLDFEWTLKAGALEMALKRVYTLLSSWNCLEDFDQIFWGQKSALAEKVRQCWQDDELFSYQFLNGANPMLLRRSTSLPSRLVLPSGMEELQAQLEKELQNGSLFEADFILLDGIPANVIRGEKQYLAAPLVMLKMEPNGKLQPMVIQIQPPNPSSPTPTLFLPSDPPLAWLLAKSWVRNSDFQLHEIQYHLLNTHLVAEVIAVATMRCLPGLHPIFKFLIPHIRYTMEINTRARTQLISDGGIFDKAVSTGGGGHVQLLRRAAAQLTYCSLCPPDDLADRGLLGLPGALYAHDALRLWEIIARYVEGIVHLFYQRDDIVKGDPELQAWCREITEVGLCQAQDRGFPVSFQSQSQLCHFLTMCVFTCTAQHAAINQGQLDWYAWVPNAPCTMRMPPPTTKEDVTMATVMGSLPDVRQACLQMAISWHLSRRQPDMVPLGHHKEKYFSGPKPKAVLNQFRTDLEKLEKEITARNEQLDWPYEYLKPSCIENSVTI
#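 Hydroperoxide product was detected by ferrous iron/xylenol orange as the 573 to 405 nm absorbance ratio. Arachidonic acid at 40 uM (final) was turned over for 30 min at room temperature by 150 nM human 12hLO, pH 7.0 Hepes buffer, after 15 min compound preincubation.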
# Numbers stand for hits; - = inactive; ? = inconclusive; . = not tested or not shown. The entries come from a sample that favours hits as a whole. Unless noted, the call rests on the fitted dose curve; in most records, active means well fitted curve in the direction sought with a large enough effect; inconclusive means small, poorly fitted or top-dose-only effect, or another doubt; inactive means no such curve, though single readings can be large; an effect the other way counts as inactive or inconclusive.
SMILES,TDP1 cell CPT,HT1080NT lethal,TDP1 cell noCPT,HT1080 IDH1KD tx,IL1B secr inh,ALOX12 inh
COC(=O)[C@@H]1C[C@@]2(O)[C@H](O)[C@H](O)[C@H](O)C[C@H]2N1Cc1ccc(-c2ccccc2)cc1,-,-,-,-,-71,-
O=C(COC(=O)C1CC1)Nc1nc(-c2ccc(F)c(F)c2)cs1,20.6µM,-,10.3µM,-,-,-
O=C(Nc1cccc(-c2cnc3ccccc3n2)c1)c1cccc(NC(=O)c2ccco2)c1,6.5µM,?,15µM,?,-,-
COc1cccc(-c2nc(NC(C)C)c3ccccc3n2)c1O,?,?,21µM,?,?,?
Cc1ccc(NC(=O)CSc2ccccc2NC(=O)c2ccccc2)cc1Cl,15µM,-,13µM,?,?,?
O=C(Nc1ccccc1)Nc1nnc(-c2ccc(Cl)c(Cl)c2)s1,.,.,.,.,.,-
CCN1C(=O)[C@@H]2[C@@H](c3ccc(-c4ccc(Cl)c(Cl)c4)c(OC)c3)N3CCC[C@@]3(C(=O)OC)[C@@H]2C1=O,8.2µM,-,9.2µM,-,-,-
CN1CCN(C(=O)CN2C(=O)c3cccnc3Oc3ccc(Cl)cc32)CC1,.,.,.,.,.,-
COc1ccc(Cl)cc1C(=O)N1CCC2(CC1)NC(=O)N(c1ccccc1)N2,.,.,.,.,.,1.8µM
CSc1ccc(NC(=O)N2CC=C(n3c(=O)[nH]c4ccccc43)CC2)cc1,8.2µM,-,8.2µM,?,-,-
Cc1cccc(NC(=O)c2ccc(COc3ccccc3)cc2)c1,.,.,.,.,.,-
CC(C)c1ccc(CNc2ccc([N+](=O)[O-])cn2)cc1,-,?,?,?,?,-
CC1CCN(CCCNS(=O)(=O)c2ccc3c(c2)CCN3C(=O)C2CC2)CC1,-,-,-,-,-,-
CN(C)C1=NCCN1CC1CCCC1,-,-,-,-,-,-
Cc1ccc2c(c1)C(=O)C(=O)N2CC1COc2ccccc2O1 (configuration not stated),2.3µM,-,2.3µM,?,-93,-
COc1ccc(Cl)cc1C(=O)NNC(=O)C1COc2ccccc2O1 (configuration not stated),?,-,?,-,-,-
Cc1ccccc1-n1ncc2c1CC(C)(C)CC2NC(=O)c1ccncc1 (configuration not stated),-,-,-,-,-,-
c1ccc2[nH]c(CN3CCN(c4ncnc5c4oc4ccccc45)CC3)nc2c1,23µM,?,23µM,-,?,-
Cc1ccc(OCc2nnc(SCC(=O)Nc3cccc4ccccc34)n2-c2ccccc2)cc1,?,-,?,-,-,-
O=C(Cc1ccc(Cl)cc1Cl)N1CCN(c2ccccc2O)CC1,.,.,.,.,.,40µM
Cn1nc(C(=O)NC2CCCCCCC2)c(Cl)c1C(F)(F)F,.,.,.,.,.,-
CN(C)c1ncnc2ccc(-c3cccc(C#N)c3)cc12,25.9µM,.,?,.,.,-
COc1cccc([S+](=O)([O-])N2CCn3ncc(C(=O)N4CCOCC4)c3C2)c1,.,.,.,.,.,-
COc1cccc(CN2Cc3cc(NC(=O)c4cccc(F)c4)ccc3OC(C)C2=O)c1 (configuration not stated),.,.,.,.,.,-
COc1cccc(CCNC(=O)c2c(C)noc2-c2ccc3c(c2)OCO3)c1,.,.,.,.,.,-
SMILES,TDP1 cell CPT,HT1080NT lethal,TDP1 cell noCPT,HT1080 IDH1KD tx,IL1B secr inh,ALOX12 inh
O=C(NC1CCc2n[nH]c(=O)n2CC1)c1ccoc1 (configuration not stated),.,.,.,.,.,-
CCCSc1nnc(-c2c[nH]c3ccccc23)n1CC,15µM,-,?,-,-,-
O=C(CC1NCCNC1=O)OCC1CCCO1 (configuration not stated),.,.,.,.,.,-
COC(=O)Cn1c(=NC(=O)c2ccc(S(=O)(=O)N3CCc4ccccc4C3)cc2)sc2cc(OC)ccc21,-,-,-,-,-,-
Cc1ccccc1-n1ncc2c1CC(C)(C)CC2NC(=O)CSc1ccncc1 (configuration not stated),?,-,16.4µM,-,-,-
O=C(NCCc1ccccc1)C1CCCN1C(=O)Nc1ccccc1 (configuration not stated),-,-,-,-,-,-
CCNC(=O)C1(NC(=O)Cc2coc(-c3ccccc3)n2)CCCCC1,.,.,.,.,.,-
CC(C)(O)CCc1ccc(C(=O)NCCSc2ccccn2)cc1,.,.,.,.,.,-
Cc1ccccc1NC(=O)c1ccc(N/N=C/c2ccccc2O)c([N+](=O)[O-])c1,8.2µM,-,10µM,-,-,-
CCOc1ccc(N(C)S(=O)(=O)c2ccc3[nH]cc(C(=O)NCCOC)c(=O)c3c2)cc1,13µM,-,?,-,-,-
COc1ccc(NC(=O)N2CC(C(=O)N(C)C)C3(CCOCC3)C2)c(OC)c1 (configuration not stated),.,.,.,.,.,-
O=C(Cc1nc2ccccc2[nH]1)c1ccc(Cl)cc1,?,-,?,-,-98.9,?
